# What was measured:
# [1] = molecular target: T1, Aspartate--tRNA(Asp/Asn) ligase (Mycobacterium tuberculosis (strain ATCC 25618 / H37Rv)) (UniProt P9WFW3); assay: Assay for Asp RNA synthetase-1 from Mycobacterium tuberculosis; format: functional; design: scale not given: direction of the effect not stated beside the values; details: 30 µM; note: in the data most compounds retested in dose-response had high values
# T1 sequence (whole entry): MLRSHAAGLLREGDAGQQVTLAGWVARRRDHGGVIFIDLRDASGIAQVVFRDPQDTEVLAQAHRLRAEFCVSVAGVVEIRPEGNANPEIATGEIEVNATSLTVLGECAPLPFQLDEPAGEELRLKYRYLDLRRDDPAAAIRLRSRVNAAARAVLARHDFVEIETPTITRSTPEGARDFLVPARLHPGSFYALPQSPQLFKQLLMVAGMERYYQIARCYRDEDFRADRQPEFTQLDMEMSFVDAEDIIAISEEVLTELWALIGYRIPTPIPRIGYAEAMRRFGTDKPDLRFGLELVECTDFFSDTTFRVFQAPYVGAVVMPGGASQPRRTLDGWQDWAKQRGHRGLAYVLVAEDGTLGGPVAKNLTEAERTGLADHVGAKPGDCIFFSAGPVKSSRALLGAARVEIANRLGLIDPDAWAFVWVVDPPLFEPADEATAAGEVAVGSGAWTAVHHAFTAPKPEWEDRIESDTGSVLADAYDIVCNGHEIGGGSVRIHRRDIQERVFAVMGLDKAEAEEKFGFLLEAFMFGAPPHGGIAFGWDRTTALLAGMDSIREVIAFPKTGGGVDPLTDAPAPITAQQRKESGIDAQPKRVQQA
# [2] = molecular target: Shiga toxin 2 (Escherichia coli O157:H7) (UniProt P09385+P09386); assay: E. coli 0.157:H7 Shiga Toxin SOP - stx2 screening assay; format: functional; design: scale not given: direction of the effect not stated beside the values; details: 30 µM
SMILES,Percent Effect [1],Percent Effect [2]
Cc1ccc(OCC(=O)NCC(C)C)nc1,-3.37%,-28.9%
CC(C)(C)NC(=O)C1CSCN1S(=O)(=O)c1ccc(F)cc1 (centres undefined),5.02%,1.58%
Cc1ccc(C(=O)N2CCN(Cc3ccsc3)CC2)n1C,1.28%,3.04%
CC(C)c1nc(C2CCCN2CC(=O)N2CCc3ccccc32)no1 (centres undefined),1.52%,10.6%
c1ccc(CNC2CCc3ncnn3C2)nc1 (centres undefined),-0.856%,-65.4%
CC(C)NC(=O)N1CCN(CC2CC2)CC2(CC(=O)N(C)C2)C1 (centres undefined),0.324%,-11.9%
Cc1cc(CN2CC[C@H]3C(=O)N(c4ccccc4)CCO[C@H]3C2)no1,-4.96%,-8.26%
CC(NC(=O)NCCNc1cnccn1)c1cccs1 (centres undefined),-0.971%,-34.6%
CC1CCCCN1C(=O)CN1CCN(c2ccc3nncn3n2)CC1 (centres undefined),0.945%,-8.03%
Cc1cnn(C2CN(CC(=O)Nc3cccnc3)C2)c1,3.91%,11%
O=C(CCC1CCCO1)NS(=O)(=O)c1ccc(Cl)cc1 (centres undefined),-1.43%,21.6%
O=C(NC[C@]12COC[C@H]1CN(Cc1nccs1)C2)c1ccccc1,-2.56%,-14.5%
CCc1nnc2n1CCN(C(=O)CN(C)Cc1ccccc1)C2,-3.23%,15.9%
COC(=O)C(c1cc(F)ccc1F)N(C)C(=O)c1ccnc(C)n1 (centres undefined),-0.393%,-2.56%
COc1cc(CCC(=O)NCC2CCCN2C)ccc1OCC(F)(F)F (centres undefined),1.43%,22.2%
COc1cccc(CNC(=O)CC2CSc3ncc(C)c(=O)n32)c1 (centres undefined),1.5%,6.98%
CN1CCN(CC2CC2)C(=O)c2cnc(N3CCCCC3)nc21,3.69%,-8.64%
